Some of the results follow. Values without a mark were called inactive. Activity calls are given as the source filed them.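 How the source made its calls: active means mean activation over replicate wells exceeds the adjusted hit threshold taken from the earlier primary screen (cut at about 20% in these data); inactive means the rest.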

The target in the assay is cAMP-dependent protein kinase type I-alpha regulatory subunit (Bos taurus) (UniProt P00514). The assay can be described thus: PKAc release from R1A subunit – biochemical, fluorescence polarization, Cy5-IP20, triplicate, confirmation (AID 504800).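 Further: 0% = holoenzyme mix with DMSO only and 100% = cGMP-activated control wells.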 The conditions noted are these: PKA-R1A holoenzyme dissociation, at 11.4 µM, active compounds read high.
Sequence of cAMP-dependent protein kinase type I-alpha regulatory subunit (Bos taurus) (P00514 whole entry, looked up): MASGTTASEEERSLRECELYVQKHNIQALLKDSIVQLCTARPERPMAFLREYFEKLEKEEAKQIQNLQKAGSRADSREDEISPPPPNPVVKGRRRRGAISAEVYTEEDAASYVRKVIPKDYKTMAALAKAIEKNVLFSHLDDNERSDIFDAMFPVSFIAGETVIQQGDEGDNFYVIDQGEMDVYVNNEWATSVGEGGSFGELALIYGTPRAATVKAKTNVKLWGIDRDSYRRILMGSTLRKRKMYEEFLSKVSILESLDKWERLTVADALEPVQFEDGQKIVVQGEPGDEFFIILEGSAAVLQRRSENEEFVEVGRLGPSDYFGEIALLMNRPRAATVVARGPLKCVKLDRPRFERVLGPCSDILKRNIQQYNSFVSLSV
Turning to `COc1ccccc1N1CC(C(=O)Nc2nnc(SCC(=O)NC(C)C)s2)CC1=O` (stereo not given), the activation was -1.21%. The value for `N#Cc1ccccc1CN1C(=O)S/C(=C/c2cccn2-c2cccc(C(=O)O)c2)C1=O` was 26.8% (active); that for `COc1ccc(NC(=O)c2ccc(C#CC(C)(C)O)cc2)cc1` was -0.53%. Regarding `CCOc1cc(C(=O)Nc2c(C)ccc3nsnc23)cc(OCC)c1OCC`, the activation was -1.31%. The same measure for `Cc1ccc2nc3c(cc(C(=O)NCCc4ccccc4)c(=N)n3CC3CCCO3)c(=O)n2c1` (stereo not given): 4.46%; for `CCC(Oc1ccccc1C)C(=O)Nc1ccc(S(=O)(=O)Nc2cc(C)on2)cc1` (stereo not given): 2.1%; for `O=C(Nc1ccc2c(c1)[C@@H]1C[C@@H](CC(=O)N3CCCCC3)O[C@@H](CO)[C@@H]1O2)NC1CCCCC1`: 4.17%. In the case of `COc1ccc(CNc2nnnn2C)cc1`, the activation was 6.31%. With `CN(C(=O)CSc1nnc(Nc2ccccc2)s1)C1CCS(=O)(=O)C1` (stereo not given), the activation is 1.24%. In the case of `CCCC(=O)Nc1ncnc2c1ncn2[C@@H]1O[C@@H]2OP(=O)(O)OC[C@H]2[C@H]1OC(=O)CCC`, the activation was 43.8% (active).

The values above are taken from PubChem BioAssay AID504800 (The Scripps Research Institute Molecular Screening Center, 2011).
